# According to ChEMBL document CHEMBL3988442, “University of Dundee, Small-Polar-MMV Screening Library” (2021):
# For some of these results: Measured potencies and affinities stand elsewhere.
# Key:
# Design in all cases: scale not given: direction of the effect not stated beside the values
# [1] = target: Protein translocase subunit SecA (Escherichia coli (strain K12)) (UniProt P10408); assay: Assay to Identify E. coli SecA ATPase Inhibitors; assay type: functional; conditions: 30 µM
# [2] = target: T1, Ubiquitin-activating enzyme e1, putative (Leishmania donovani (strain BPK282A1)) (UniProt E9BSI1); assay: Leishmania donovani Ubiquitin Activating Enzyme (LdE1); assay type: functional; conditions: 30 µM
# T1 sequence (whole entry): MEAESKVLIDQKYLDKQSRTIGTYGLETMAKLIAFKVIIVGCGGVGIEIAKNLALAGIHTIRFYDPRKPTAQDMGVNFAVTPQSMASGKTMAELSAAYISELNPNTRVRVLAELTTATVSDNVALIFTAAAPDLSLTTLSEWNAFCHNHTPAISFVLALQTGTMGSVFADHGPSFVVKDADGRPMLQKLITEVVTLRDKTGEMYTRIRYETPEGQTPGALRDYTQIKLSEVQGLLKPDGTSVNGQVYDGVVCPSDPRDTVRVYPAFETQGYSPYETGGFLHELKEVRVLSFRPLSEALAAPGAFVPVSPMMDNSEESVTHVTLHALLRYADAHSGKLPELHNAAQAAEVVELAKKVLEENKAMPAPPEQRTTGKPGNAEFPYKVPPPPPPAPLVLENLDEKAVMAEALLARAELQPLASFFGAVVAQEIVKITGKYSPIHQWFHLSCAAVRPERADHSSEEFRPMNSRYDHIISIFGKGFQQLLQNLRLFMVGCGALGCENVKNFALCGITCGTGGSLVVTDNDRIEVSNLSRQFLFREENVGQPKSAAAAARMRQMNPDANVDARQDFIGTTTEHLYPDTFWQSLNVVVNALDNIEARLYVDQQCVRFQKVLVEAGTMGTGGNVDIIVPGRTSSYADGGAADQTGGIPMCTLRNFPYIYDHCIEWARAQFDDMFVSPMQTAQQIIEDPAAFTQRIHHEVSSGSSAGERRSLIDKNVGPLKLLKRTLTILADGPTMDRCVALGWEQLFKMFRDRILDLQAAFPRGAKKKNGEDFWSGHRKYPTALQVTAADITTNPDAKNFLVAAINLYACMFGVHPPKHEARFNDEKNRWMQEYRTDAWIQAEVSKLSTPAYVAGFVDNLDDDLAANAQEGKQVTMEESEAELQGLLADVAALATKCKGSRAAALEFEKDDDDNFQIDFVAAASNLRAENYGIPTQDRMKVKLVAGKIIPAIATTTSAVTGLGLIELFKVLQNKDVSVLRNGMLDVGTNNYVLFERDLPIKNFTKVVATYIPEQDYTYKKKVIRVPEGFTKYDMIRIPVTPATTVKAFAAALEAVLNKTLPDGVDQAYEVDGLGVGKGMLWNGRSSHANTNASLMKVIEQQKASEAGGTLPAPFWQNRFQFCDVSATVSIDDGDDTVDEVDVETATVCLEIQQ
# [3] = target: AMP-activated protein kinase, AMPK (Homo sapiens) (UniProt P54646+O43741+P54619+Q9UGJ0+Q9Y478+Q13131+Q9UGI9); assay: AMP-dependent Kinase enzyme assay. An in vitro enzyme assay that detects ADP turnover that is directly proportional to AMPK activity. This uses naive AMPK that is activated during the assay with MK-8722; assay type: functional; conditions: 30 µM
# [4] = target: Sialic acid-binding Ig-like lectin 9 (Homo sapiens) (UniProt Q9Y336); assay: Hs-Siglec9 ALPHAscreen SOP 20170721; conditions: 10 µM
# Chain of Sialic acid-binding Ig-like lectin 9 (Homo sapiens) (Q9Y336 whole entry): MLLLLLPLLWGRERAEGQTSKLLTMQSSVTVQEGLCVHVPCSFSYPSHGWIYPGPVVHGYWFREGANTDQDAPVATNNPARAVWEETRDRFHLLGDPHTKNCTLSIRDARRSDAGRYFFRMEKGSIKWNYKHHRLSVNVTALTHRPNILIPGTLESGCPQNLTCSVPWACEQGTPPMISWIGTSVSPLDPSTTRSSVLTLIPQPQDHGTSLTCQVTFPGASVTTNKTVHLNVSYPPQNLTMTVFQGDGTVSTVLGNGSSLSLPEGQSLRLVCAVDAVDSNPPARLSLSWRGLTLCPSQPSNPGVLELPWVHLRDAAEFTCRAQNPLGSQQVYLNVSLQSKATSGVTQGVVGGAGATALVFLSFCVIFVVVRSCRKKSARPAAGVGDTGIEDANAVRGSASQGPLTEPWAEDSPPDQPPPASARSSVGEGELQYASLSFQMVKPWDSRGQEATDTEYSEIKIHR
# Trypanosoma cruzi = assay: Trypanosoma cruzi phosphomannomutase and mannose-1-phosphate guanylyltransferase assay; assay type: functional; conditions: 10 µM
# [5] = target: T2, Arginase-2, mitochondrial (Homo sapiens) (UniProt P78540); assay: in vitro enzyme assay to detect the production of urea directly proportional to the activity of Arginase II; assay type: functional; conditions: 33.3 µM; also: in the data most compounds retested in dose-response had high values
# T2 sequence (whole entry): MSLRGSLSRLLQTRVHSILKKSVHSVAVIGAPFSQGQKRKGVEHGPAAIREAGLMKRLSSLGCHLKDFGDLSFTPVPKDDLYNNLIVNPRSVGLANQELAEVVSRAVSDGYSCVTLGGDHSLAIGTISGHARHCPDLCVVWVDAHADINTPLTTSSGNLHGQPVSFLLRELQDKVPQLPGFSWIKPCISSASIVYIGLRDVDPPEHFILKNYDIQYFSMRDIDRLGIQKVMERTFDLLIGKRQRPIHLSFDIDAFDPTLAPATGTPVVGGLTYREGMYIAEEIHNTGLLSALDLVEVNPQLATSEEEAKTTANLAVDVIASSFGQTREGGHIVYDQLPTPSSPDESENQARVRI
# [6] = target: T3, Proteasome subunit beta (Trypanosoma cruzi) (UniProt O96673); assay: Trypanosoma cruzi proteasome chymotrypsin-like activity (TcProtChymo) assay.; also: in the data most compounds retested in dose-response had high values; assay type: functional; conditions: 9.37 µM
# T3 sequence (whole entry): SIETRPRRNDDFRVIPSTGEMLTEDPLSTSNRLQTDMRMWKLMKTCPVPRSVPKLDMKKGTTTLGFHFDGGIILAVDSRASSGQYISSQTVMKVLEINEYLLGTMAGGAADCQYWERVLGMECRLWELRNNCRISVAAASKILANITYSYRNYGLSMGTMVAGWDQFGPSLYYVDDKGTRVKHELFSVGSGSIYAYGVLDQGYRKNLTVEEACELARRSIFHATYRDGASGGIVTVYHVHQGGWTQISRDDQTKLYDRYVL
# Homo sapiens = organism: Homo sapiens; assay: To identify inhibition of the IFN signalling (Jak-Stat) pathway via expression of an eGFP reporter gene under the control of an IFN-stimulated response element (ISRE) containing MxA promoter.; assay type: functional; conditions: 30 µM
# [7] = target: T4, Tyrosyl-tRNA synthetase, putative (Trypanosoma cruzi (strain CL Brener)) (UniProt Q4DSP6); assay: Trypanosoma cruzi tyrosyl tRNA synthetase (TcYRS) _High Tyrosine SOP; assay type: functional; conditions: 30 µM; also: in the data most compounds retested in dose-response had high values
# T4 sequence (whole entry): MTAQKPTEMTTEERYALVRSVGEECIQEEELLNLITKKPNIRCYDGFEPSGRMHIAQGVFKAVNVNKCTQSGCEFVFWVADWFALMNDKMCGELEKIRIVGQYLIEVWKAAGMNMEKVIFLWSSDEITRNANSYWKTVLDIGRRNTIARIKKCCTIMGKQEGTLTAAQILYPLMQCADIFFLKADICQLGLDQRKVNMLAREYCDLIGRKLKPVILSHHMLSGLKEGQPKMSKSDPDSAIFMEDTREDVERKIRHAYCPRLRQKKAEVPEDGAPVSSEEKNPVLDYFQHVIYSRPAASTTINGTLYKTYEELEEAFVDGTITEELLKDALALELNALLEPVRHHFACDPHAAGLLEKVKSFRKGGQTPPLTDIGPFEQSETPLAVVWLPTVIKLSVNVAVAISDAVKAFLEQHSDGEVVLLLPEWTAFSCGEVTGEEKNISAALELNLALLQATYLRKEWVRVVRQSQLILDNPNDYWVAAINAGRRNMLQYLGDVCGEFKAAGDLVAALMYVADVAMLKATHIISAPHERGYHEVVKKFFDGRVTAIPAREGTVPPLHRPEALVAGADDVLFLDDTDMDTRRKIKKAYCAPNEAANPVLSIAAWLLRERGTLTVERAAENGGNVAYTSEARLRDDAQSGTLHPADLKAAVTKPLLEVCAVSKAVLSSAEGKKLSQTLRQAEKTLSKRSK
# [8] = target: T4, Tyrosyl-tRNA synthetase, putative (Trypanosoma cruzi (strain CL Brener)); assay: Trypanosoma cruzi tyrosyl tRNA synthetase (TcYRS) SOP; assay type: functional; conditions: 30 µM
# [9] = target: Chromo domain-containing protein 1 (Saccharomyces cerevisiae (strain ATCC 204508 / S288c) (Baker's yeast)) (UniProt P32657); assay: ScCHD-1 Enzyme Inhibition Assay; assay type: functional; conditions: 30 µM; also: in the data most compounds retested in dose-response had high values
# Chain of Chromo domain-containing protein 1 (Saccharomyces cerevisiae (strain ATCC 204508 / S288c) (Baker's yeast)) (P32657 whole entry, the tested form may be a part): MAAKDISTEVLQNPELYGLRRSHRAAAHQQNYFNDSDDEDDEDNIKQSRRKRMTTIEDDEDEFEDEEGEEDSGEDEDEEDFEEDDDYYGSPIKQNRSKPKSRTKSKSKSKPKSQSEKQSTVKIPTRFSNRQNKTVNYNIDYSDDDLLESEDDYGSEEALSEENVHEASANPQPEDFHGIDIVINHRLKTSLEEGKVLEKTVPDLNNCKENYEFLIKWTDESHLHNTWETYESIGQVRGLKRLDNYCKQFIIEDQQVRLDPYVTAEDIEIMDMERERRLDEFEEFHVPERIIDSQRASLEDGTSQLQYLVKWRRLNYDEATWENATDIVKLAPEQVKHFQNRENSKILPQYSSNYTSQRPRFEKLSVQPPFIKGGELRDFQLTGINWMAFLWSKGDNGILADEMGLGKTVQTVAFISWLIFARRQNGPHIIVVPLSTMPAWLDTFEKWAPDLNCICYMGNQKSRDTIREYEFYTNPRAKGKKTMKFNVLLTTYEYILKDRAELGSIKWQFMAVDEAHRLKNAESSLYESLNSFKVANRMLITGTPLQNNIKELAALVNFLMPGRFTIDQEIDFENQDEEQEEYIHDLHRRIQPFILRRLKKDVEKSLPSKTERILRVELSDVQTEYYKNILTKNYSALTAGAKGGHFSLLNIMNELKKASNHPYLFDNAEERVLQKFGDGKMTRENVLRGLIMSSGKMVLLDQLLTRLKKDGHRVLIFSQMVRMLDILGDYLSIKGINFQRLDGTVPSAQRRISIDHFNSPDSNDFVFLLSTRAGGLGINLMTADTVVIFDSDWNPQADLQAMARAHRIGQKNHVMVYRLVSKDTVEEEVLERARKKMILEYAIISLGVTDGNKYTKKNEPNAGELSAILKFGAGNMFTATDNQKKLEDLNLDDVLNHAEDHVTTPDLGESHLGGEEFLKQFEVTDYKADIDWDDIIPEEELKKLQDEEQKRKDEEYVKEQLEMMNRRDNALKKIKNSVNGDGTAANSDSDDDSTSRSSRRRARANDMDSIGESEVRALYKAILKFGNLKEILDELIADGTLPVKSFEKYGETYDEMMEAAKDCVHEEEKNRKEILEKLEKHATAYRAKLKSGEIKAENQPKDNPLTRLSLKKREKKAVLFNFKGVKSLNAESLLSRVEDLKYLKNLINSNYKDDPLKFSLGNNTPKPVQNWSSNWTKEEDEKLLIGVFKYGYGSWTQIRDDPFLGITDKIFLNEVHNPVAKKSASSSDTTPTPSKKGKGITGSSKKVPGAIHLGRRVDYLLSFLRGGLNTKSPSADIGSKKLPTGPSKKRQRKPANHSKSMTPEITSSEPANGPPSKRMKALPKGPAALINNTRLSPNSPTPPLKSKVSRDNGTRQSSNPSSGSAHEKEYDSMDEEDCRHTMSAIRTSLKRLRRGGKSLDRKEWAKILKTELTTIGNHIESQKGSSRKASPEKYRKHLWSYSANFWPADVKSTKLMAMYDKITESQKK
# Chain of Protein translocase subunit SecA (Escherichia coli (strain K12)) (P10408 whole entry): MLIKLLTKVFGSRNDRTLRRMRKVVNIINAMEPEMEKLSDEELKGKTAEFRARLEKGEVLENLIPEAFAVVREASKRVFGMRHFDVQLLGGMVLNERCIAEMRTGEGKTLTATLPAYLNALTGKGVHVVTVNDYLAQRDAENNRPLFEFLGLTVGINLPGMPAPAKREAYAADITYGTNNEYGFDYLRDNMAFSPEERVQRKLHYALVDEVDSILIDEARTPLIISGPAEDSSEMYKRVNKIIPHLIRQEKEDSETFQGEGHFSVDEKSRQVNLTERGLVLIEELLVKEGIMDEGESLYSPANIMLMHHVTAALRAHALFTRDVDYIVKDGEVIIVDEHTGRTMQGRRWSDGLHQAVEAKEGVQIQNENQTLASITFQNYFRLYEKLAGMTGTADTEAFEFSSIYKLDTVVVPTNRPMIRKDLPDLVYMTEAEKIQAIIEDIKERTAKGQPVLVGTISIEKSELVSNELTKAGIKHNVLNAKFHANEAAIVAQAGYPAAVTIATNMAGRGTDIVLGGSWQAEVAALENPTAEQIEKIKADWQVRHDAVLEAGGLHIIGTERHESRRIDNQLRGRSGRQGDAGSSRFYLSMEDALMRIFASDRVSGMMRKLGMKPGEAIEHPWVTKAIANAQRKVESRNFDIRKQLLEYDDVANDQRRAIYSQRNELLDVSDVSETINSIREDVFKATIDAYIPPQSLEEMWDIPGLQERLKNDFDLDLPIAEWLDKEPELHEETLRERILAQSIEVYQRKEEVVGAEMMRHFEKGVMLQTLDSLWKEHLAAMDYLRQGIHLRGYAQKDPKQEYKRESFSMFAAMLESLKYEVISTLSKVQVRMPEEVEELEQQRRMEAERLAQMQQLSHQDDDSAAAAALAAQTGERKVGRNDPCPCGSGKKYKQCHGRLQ
SMILES,Percent Effect [1] [%],Percent Effect [2] [%],Percent Effect [3] [%],Percent Effect [4] [%],Percent Effect (Trypanosoma cruzi) [%],Percent Effect [5] [%],Percent Effect [6] [%],Percent Effect (Homo sapiens) [%],Percent Effect [7] [%],Percent Effect [8] [%],Percent Effect [9] [%]
CC1CCN(Cc2cnc(S(=O)(=O)CC3CC3)n2CC2CCCO2)CC1 (stereo unspecified),-4.08,-4.17,9.77,0.164,-3.21,-2.65,0.877,4.06,-1.05,-7.69,5.99
Cc1ncc(CN(C)C2CCCN(Cc3noc(C4CC4)n3)C2)s1 (stereo unspecified),-3.21,5.26,-3.55,4.27,7.52,-0.766,8.02,14.3,2.45,12.2,-9.03
COCC1CC2(CCN(C(=O)c3cc(C)oc3C)CC2)CN1C(C)C (stereo unspecified),-2.57,0,-9.18,-4.84,2.15,-1.25,9.21,1.95,8.91,15.8,-7
O=C(C1=CCCC1)N1CCO[C@H]2[C@@H](OCC3CC3)CC[C@@H]21,-3.62,18.7,-4.28,-6.26,2.51,-51.1,18.3,-0.0365,5.21,22.5,-7.27
CN(C(=O)Cn1nc(-c2cccs2)ccc1=O)C1CCS(=O)(=O)C1 (stereo unspecified),-7.27,0,-37.7,-0.941,-7.3,1.18,14.9,19.4,-5.32,-10.4,-7.9
O=C(CCc1cccs1)N1CCC(Nc2cccnn2)CC1,-7.51,-23.7,-9.73,4.64,8.87,1.8,9.73,5.28,9.36,23.5,-11.1
C=C(Cl)CN1CCC(C(=O)c2cc(F)ccc2F)CC1,-2.54,-13.2,5.79,-1.3,4.32,-0.766,-1.67,5.08,0.49,4.88,6.62
Cc1ccc(NC(=O)Cn2cc(I)cn2)cc1,-4.63,-4.17,-12.3,3.22,-2.82,-1.32,6.32,28.2,-4.21,-7.69,3.77
CC(CN1CCCC1)C(=O)N1CCC(c2nccn2CC2CC2)CC1 (stereo unspecified),-4.31,13.5,-3.47,27.7,10.2,2.86,16.2,5.41,7.94,21.9,-11.2
c1cnn(CC2CN(c3ncnc4sccc34)CCO2)c1 (stereo unspecified),-4.4,2.7,2.36,-2.57,1.37,2.08,17.8,52.9,12.9,15.8,-4.89
CCc1nnc2n1CCN(C(=O)c1ccc3nc(C)c(C)nc3c1)C2,-3.88,1.39,140,3.38,5.34,-1.32,20.7,-6.8,5.26,15.4,-2.97
